Measured values taken from PubChem BioAssay (EPA / NIEHS).
Calls of active or inactive are those of the source. The calls were made as follows: active = hit-call score of the fitted dose curve at least 0.9, where 1 is the maximum; inactive = score below 0.9.

Assays:
[1] = APR_HepG2_CellCycleArrest_24hr: Apredica 24-hour HepG2 Assay for Cell Cycle Arrest (AID 2282905); conditions: imaging, actives raise or lower the signal;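 also: cell cycle arrest scored as ratio of 2N to 4N nuclear DNA content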
In short: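 After 24 h exposure at 0.39–200 uM in 0.5% DMSO, fixed cells received Hoechst 33342 staining. Imaging quantified per-nucleus DNA content; gain or loss fitted against DMSO controls.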

[2] = APR_HepG2_NuclearSize_24hr: Apredica 24-hour HepG2 Assay for Nuclear Size (AID 2282907); conditions: high-content imaging, actives raise or lower the signal
In short: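 Nuclear size from Hoechst 33342-stained, formaldehyde-fixed HepG2 nuclei imaged by high-content microscopy, after 24 h dosing at ten concentrations from 0.39 to 200 uM in 0.5% DMSO; gain or loss relative to DMSO baseline.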

[3] = APR_HepG2_CellLoss_24hr: Apredica 24-hour HepG2 Assay for Cell Loss (AID 2282908); conditions: high-content imaging;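 as to AC50: fit in both directions so a hit may be cell loss or gain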
In short: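 Nuclei stained with Hoechst 33342 after formaldehyde fixation (3.7%) were imaged at 20x to count cells. Exposure lasted 24 hr, at ten concentrations from 0.39 to 200 uM in duplicate, with 0.5% v/v DMSO. Fit bidirectional, relative to DMSO.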

[4] = APR_HepG2_MicrotubuleCSK_24hr: Apredica 24-hour HepG2 Assay for Microtubule CSK Stabilty (AID 2282909); conditions: HepG2 microtubule cytoskeleton imaging, actives raise or lower the signal
In short: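 Fixed HepG2 cells were stained for alpha-tubulin and imaged after 24 hr exposure to ten concentrations spanning 0.39–200 uM in 0.5% DMSO. Signal change was fitted in both directions relative to DMSO; taxol was the positive control.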

[5] = APR_HepG2_MitoticArrest_24hr: Apredica 24-hour HepG2 Assay for Mitotic Arrest (AID 2282910); conditions: high-content imaging, actives raise or lower the signal
In short: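 Treatment lasted 24 hr in the human HepG2 line at 0.39–200 uM, solvent held at 0.5% DMSO. Fixed cells were stained with Hoechst 33342 and anti-phospho-histone H3, imaged at 20x, and analysed by gain- or loss-of-signal fitting against DMSO.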

[6] = APR_HepG2_MitoMembPot_24hr: Apredica 24-hour HepG2 Assay for Mitochondrial Membrane Potential (AID 2282911); conditions: imaging, actives raise or lower the signal
In short: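 Human hepatoma HepG2 cultures received ten compound concentrations up to 200 uM for 24 hr. Membrane-potential dye signal, captured by automated fluorescence microscopy, was scored for gain or loss against DMSO controls.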

[7] = APR_HepG2_MitoMass_24hr: Apredica 24-hour HepG2 Assay for Mitochondrial Mass (AID 2282912); conditions: high-content imaging, actives raise or lower the signal
In short: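 Endpoint is MitoTracker Red CMXRos (250 nM, 30 min, pre-fixation) intensity from 20x high-content imaging, nuclei located by Hoechst. Human HepG2 cells received ten concentrations from 0.39 to 200 uM in 0.5% DMSO for 24 hr, duplicate wells. Bidirectional fit relative to DMSO.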

[8] = APR_HepG2_p53Act_24hr: Apredica 24-hour HepG2 Assay for p53 Activation (AID 2282913); conditions: high-content imaging, actives raise or lower the signal;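 also: p53 protein immunofluorescence averaged per cell in HepG2 with Hoechst nuclei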
In short: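 Automated fluorescence imaging quantifies p53 immunostaining in HepG2 cells after a 24 hr exposure (0.39–200 uM, duplicate, 0.5% DMSO). Nuclei are located by Hoechst 33342 staining.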

[9] = APR_HepG2_CellCycleArrest_72hr: Apredica 72-hour HepG2 Assay for Cell Cycle Arrest (AID 2282914); conditions: high-content imaging, actives raise or lower the signal
In short: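 Cell cycle arrest in HepG2 was scored from nuclear DNA content after 72 hr compound treatment (0.39–200 uM). Activity, either gain or loss, was fitted against the DMSO baseline.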

[10] = APR_HepG2_CellLoss_72hr: Apredica 72-hour HepG2 Assay for Cell Loss (AID 2282915); conditions: high-content imaging
In short: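 HepG2 cells were exposed for 72 hr to compounds at 0.39–200 uM (ten concentrations, duplicate) in 0.5% v/v final DMSO. Nuclei were stained with Hoechst 33342 after 3.7% formaldehyde fixation, imaged at 20x, and counted; fits bidirectional versus DMSO.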

[11] = APR_HepG2_P-H2AX_72hr: Apredica 72-hour HepG2 Assay for H2AX Phosphorylation (AID 2282916); conditions: imaging, actives raise or lower the signal;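 also: phospho-histone H2A.x immunostain intensity per cell marking DNA damage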
In short: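 Phospho-histone H2A.x immunofluorescence, multiplexed with Hoechst and c-Jun, quantified by high-content imaging. Compounds applied to HepG2 for 72 h across ten concentrations (0.39–200 uM, 0.5% DMSO), in duplicate; DMSO baseline.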

[12] = APR_HepG2_MitoMembPot_72hr: Apredica 72-hour HepG2 Assay for Mitochondrial Membrane Potential (AID 2282917); conditions: imaging, actives raise or lower the signal
In short: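 HepG2 cells exposed 72 h to compounds at 0.39–200 uM (0.5% v/v DMSO, duplicates); MitoTracker Red CMXRos 250 nM loaded 30 min before 3.7% formaldehyde fixation, imaged by HCS fluorescence. Bidirectional fit versus DMSO.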

[13] = APR_HepG2_MitoticArrest_72hr: Apredica 72-hour HepG2 Assay for Mitotic Arrest (AID 2282918); conditions: high-content imaging, actives raise or lower the signal
In short: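 Mitotic arrest in HepG2 is scored from phospho-histone H3 staining after 72 hr dosing across 0.39–200 uM, with DMSO at 0.5% v/v. Nuclei are identified by Hoechst 33342 and fluorescence intensity is quantified per cell.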

[14] = APR_HepG2_MicrotubuleCSK_72hr: Apredica 72-hour HepG2 Assay for Microtubule CSK Stabilty (AID 2282919); conditions: HepG2 microtubule cytoskeleton, high-content imaging, actives raise or lower the signal
In short: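 Ten-point dosing (0.39–200 uM, 0.5% DMSO) of HepG2 for 72 hr, with taxol as the cytoskeletal positive control. The cells were formaldehyde-fixed and then stained with alpha-tubulin/Cy5 and Hoechst. Imaging at 20x used a −2 um Z offset for tubulin.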

[15] = APR_HepG2_P-H2AX_24hr: Apredica 24-hour HepG2 Assay for H2AX Phosphorylation (AID 2282920); conditions: high-content imaging, actives raise or lower the signal
In short: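 Signal comes from a FITC-labeled secondary detecting phospho-histone H2A.x in fixed HepG2 cells, quantified by automated imaging at 20x. Dosing ran 24 hr across 0.39–200 uM with 0.5% v/v DMSO.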

[16] = APR_HepG2_StressKinase_72hr: Apredica 72-hour HepG2 Assay for Stress Kinase (AID 2282921); conditions: HepG2 stress kinase (phospho-c-Jun) imaging, actives raise or lower the signal
In short: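 Stress kinase signal is phospho-c-Jun immunofluorescence (1:500 primary, Cy3 secondary) in fixed, permeabilized human HepG2 cells imaged at 20x. Exposure lasted 72 hr over ten concentrations from 0.39 to 200 uM, 0.5% DMSO, in duplicate. Bidirectional fit versus DMSO.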

[17] = APR_HepG2_StressKinase_24hr: Apredica 24-hour HepG2 Assay for Stress Kinase (AID 2282922); conditions: HepG2 stress kinase (phospho-c-Jun) imaging, actives raise or lower the signal
In short: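 After 24 hr compound treatment (up to 200 uM, final DMSO 0.5% v/v), HepG2 cells are fixed and multiplex-labeled; phospho-c-Jun intensity is captured by high-content fluorescence imaging and analyzed relative to DMSO.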

[18] = APR_HepG2_p53Act_72hr: Apredica 72-hour HepG2 Assay for p53 Activation (AID 2282923); conditions: high-content imaging, actives raise or lower the signal;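 also: average cellular p53 protein immunofluorescence intensity in HepG2 cells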
In short: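 After 72 h with compound (ten points, 0.39 to 200 uM, final DMSO 0.5% v/v), fixed HepG2 cells were labelled with sheep anti-p53 and Hoechst 33342 and imaged; gain or loss versus DMSO scored.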

[19] = APR_HepG2_MitoMass_72hr: Apredica 72-hour HepG2 Assay for Mitochondrial Mass (AID 2282924); conditions: high-content imaging, actives raise or lower the signal;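 also: MitoTracker Red CMXRos stain intensity per cell imaged as mitochondrial mass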
In short: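 Steps: treat HepG2 72 hr (0.39–200 uM, duplicate wells); load MitoTracker Red CMXRos, 250 nM, 30 min; fix with 3.7% formaldehyde, permeabilise with 0.5% Triton X-100; capture images, nuclei via Hoechst 33342; fit bidirectionally against DMSO.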

[20] = APR_HepG2_NuclearSize_72hr: Apredica 72-hour HepG2 Assay for Nuclear Size (AID 2282925); conditions: high-content imaging, actives raise or lower the signal
In short: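 Compounds (0.39–200 uM, final DMSO 0.5%) were applied to HepG2 for 72 hr. Cells were then formaldehyde-fixed, permeabilized and labelled with Hoechst 33342. Nuclear diameter was quantified from six images per well.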

Measured: AC50

OCC(O)CO
inactive: [1] | [2] | [3] | [4] | [5] | [6] | [7] | [9] | [10] | [11] | [12] | [13] | [14] | [15] | [16] | [17] | [18] | [19] | [20]
active: [8] 39.1 nM

CCCCCCCC(=O)OC
inactive: [1] | [2] | [3] | [4] | [5] | [6] | [7] | [8] | [9] | [10] | [11] | [12] | [13] | [14] | [15] | [16] | [17] | [18] | [19]

CC(C)c1cccc(C(C)C)c1NC(=O)NS(=O)(=O)c1cc(C(C)(C)O)co1
inactive: [1] | [2] | [3] | [4] | [5] | [6] | [7] | [8] | [9] | [10] | [11] | [12] | [13] | [14] | [15] | [16] | [17] | [18] | [19] | [20]

O=C(O)CC(O)(CC(=O)O)C(=O)O
inactive: [1] | [2] | [3] | [4] | [5] | [6] | [7] | [8] | [9] | [10] | [11] | [12] | [13] | [14] | [15] | [16] | [17] | [18] | [19]

Nc1nc(Cl)nc2c1ncn2[C@H]1C[C@H](O)[C@@H](CO)O1
inactive: [1] | [4] | [5] | [6] | [12] | [14] | [16] | [19] | [20]
active: [2] 45.1 nM | [3] 40.3 nM | [7] 243 nM | [8] 208 nM | [9] 38.8 nM | [10] 162 nM | [11] 28.8 nM | [13] 89 nM | [18] 38 nM

CC(=O)[C@@]1(O)CC[C@H]2[C@@H]3CCC4=CC(=O)CC[C@]4(C)[C@H]3CC[C@@]21C
inactive: [1] | [2] | [3] | [4] | [5] | [6] | [7] | [9] | [10] | [11] | [12] | [13] | [14] | [15] | [16] | [17] | [19] | [20]
